Inconclusive results are not listed. Active and inactive are the calls of the source. How the source made its calls: active means hit-call score of the fitted dose curve at least 0.9, where 1 is the maximum; inconclusive means response in the unintended direction; inactive means score below 0.9.

Chain of Androgen Receptor/SRC-1 Co-activator, AR (gene 367) (P10275 whole entry, looked up, the tested form may be a part): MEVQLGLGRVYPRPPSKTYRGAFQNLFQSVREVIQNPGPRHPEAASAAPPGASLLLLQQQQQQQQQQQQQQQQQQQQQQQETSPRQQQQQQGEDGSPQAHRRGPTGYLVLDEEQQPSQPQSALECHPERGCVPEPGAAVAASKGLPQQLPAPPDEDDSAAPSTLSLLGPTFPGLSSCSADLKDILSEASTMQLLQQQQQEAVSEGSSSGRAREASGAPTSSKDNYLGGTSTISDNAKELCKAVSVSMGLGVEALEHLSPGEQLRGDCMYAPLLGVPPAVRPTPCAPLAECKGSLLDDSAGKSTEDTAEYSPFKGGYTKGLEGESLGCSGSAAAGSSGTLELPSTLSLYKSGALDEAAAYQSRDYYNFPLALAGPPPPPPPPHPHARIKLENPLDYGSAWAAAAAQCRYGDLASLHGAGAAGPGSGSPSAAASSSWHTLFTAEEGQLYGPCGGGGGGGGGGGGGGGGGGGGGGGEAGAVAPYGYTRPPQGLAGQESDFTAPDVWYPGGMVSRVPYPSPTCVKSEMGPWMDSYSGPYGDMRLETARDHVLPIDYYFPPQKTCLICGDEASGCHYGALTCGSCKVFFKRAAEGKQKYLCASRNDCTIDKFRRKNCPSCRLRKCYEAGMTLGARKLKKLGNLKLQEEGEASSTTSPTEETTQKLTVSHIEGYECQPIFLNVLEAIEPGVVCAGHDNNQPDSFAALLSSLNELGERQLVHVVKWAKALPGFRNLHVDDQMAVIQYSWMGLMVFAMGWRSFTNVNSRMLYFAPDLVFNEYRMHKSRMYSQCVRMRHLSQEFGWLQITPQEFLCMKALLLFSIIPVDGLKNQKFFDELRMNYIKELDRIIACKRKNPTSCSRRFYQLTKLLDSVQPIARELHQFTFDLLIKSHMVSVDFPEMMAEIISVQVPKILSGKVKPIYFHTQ

This assay addresses Androgen Receptor/SRC-1 Co-activator, AR (gene 367) (UniProt P10275). In words: OT_AR_ARSRC1_0480: Odyssey Thera (OT) 8-hour HEK293T Protein-Complementation Assay for Androgen Receptor/SRC-1 Co-activator (AID 2283354).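 Further: hits raise the complementation signal above DMSO so AC50 marks enhancers.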 The protocol:
OT_AR_ARSRC1_0480 is a cell-based, single-readout assay that uses HEK293T, a human kidney cell line, with measurements taken at 8 hours after chemical dosing in a 384-well plate.OT_AR_ARSRC1_0480 is one of one assay component(s) measured or calculated from the OT_AR_ARSRC1_0480 assay. It is designed to make measurements of protein fragment complementation, a form of binding reporter, as detected with fluorescence intensity signals by Protein-fragment Complementation technology.Data from the assay component OT_AR_ARSRC1_0480 was analyzed into 1 assay endpoint. This assay endpoint, OT_AR_ARSRC1_0480, was analyzed in the positive analysis fitting direction relative to DMSO as the negative control and baseline of activity. Using a type of binding reporter, measures of receptor for gain-of-signal activity can be used to understand the binding at the pathway-level as they relate to the gene AR. Furthermore, this assay endpoint can be referred to as a primary readout, because the performed assay has only produced 1 assay endpoint. To generalize the intended target to other relatable targets, this assay endpoint is annotated to the nuclear receptor intended target family, where the subfamily is steroidal.
Protein-fragment complementation assay, or PCA, is a method for the identification and quantification of protein-protein interactions. In the PCA, the proteins of interest ("bait" and "prey") are each covalently linked to fragments of a third protein (e.g. DHFR, which acts as a "reporter"). Interaction between the bait and the prey proteins brings the fragments of the reporter protein in close proximity to allow them to form a functional reporter protein whose activity can be measured. The OT AR / SRC-1 assay assessed androgen receptor chemical interactions using a rapidly maturing, intensely fluorescent mutant of YFP known as Venus, rationally dissected into two separate fragments. […] Fusion constructs were transfected into HEK293T cells with a (Gly4Ser)2 linker between the AR/SRC-1 and YFP fragment genes to facilitate complementation when interacting proteins bring fragments into close proximity. The construct is stably expressed in HEK293T cells. […] Images were acquired on an Evotec Opera at 2 wavelengths (488 and 635nm), and the ratio of fluorescence in the nucleus relative to fluorescence in the cytoplasm (N/C Ratio) in the 488nm channel was calculated for a minimum of 400 cells per image. Both agonists and antagonists of the AR receptor induce nuclear translocation to varying degrees. […] The OT AR/SRC-1 assay was also run for 16 hours (see description for OT_AR_ARSRC1_0960).
Consider `O=[N+]([O-])C(Br)(CO)CO`, for which the AC50 is 72.1 µM (active).
Regarding `CNC(=O)Oc1cccc2c1OC(C)(C)C2`, the molecule was called inactive.
Consider `O=C1CCCO1`, for which the call was inactive.
In the case of `CCCCC(CC)COC(=O)c1ccc(C(=O)OCC(CC)CCCC)c(C(=O)OCC(CC)CCCC)c1` (stereo not given), the molecule was classed as inactive.
Same read-out and setting: for `CC(C)N(Cc1ccccc1)C(=O)C(C)(C)C` the value was “inactive”.
For the molecule `CO[C@@H]1[C@H](OC(=O)NC(=O)CCl)CC[C@]2(CO2)[C@H]1[C@@]1(C)O[C@@H]1CC=C(C)C`, the AC50 was 20.1 µM (active).
For `Nc1ccc([N+](=O)[O-])cc1`, the outcome was inactive.
On the same count and under the same terms, for `C[N+](C)(C)CC1CO1` (stereo not given) the value was “inactive”.
Still for that read-out and setting: for `O=C(Nc1ccccc1)c1ccccc1I` the value was “inactive”.
Regarding `Cc1cc(N=Nc2ccccc2C)ccc1N`, the AC50 is 67.5 µM (active).
On the same count and under the same terms, for `CC(C)(OOC(C)(C)c1ccccc1)c1ccccc1` the value was 71.1 µM (active).
As to `COC(=O)Nc1nc2ccccc2[nH]1`, the molecule was called inactive.
The same measure, in the same setting: for `CCNS(=O)(=O)C(F)(F)C(F)(F)C(F)(F)C(F)(F)C(F)(F)C(F)(F)C(F)(F)C(F)(F)F` the value was “inactive”; for `CC(C)(O)c1cnn2c(-c3ccc(F)c(-c4c(F)cccc4C#N)c3)cnc2n1`, “inactive”; for `Nc1ccc(Cl)cc1N`, “inactive”.

Source of the values: PubChem BioAssay (EPA / NIEHS).
